From PubChem BioAssay AID489025 (Southern Research Specialized Biocontainment Screening …, 2010)
About 790 (34%) of roughly 2,300 compounds were called active. How the calls were made is not given here. The list shows a part of the results. Results with a measured potency or affinity are listed apart.

Experiment: THP-1 cell cytotoxicity, dose response, cytotoxicity control for non-replicating M. tuberculosis project (AID 489025)
Details: THP-1 cell viability; series mostly up to 40 µM

SMILES	outcome
O=C(CC1CCCC1)OCn1nnc2ccccc2c1=O	inactive
CCCCCCCCCCn1cc(C(C)=O)c(=O)[nH]c1=O	inactive
O=C(N/N=C/c1ccccn1)c1cc([N+](=O)[O-])cc([N+](=O)[O-])c1	inactive
O=C(O/N=C/c1ccc2c(c1)OCO2)c1ccc([N+](=O)[O-])cc1	inactive
CCOC(=O)COc1ccc2c(=O)c(-c3ccccc3)coc2c1	inactive
COc1ccc2c([N+](=O)[O-])c(N3CCCC3)[nH]c2c1	inactive
CC(C)(C)NCc1cc(Br)ccc1OC1CCCC1	inactive
CC(C)(C)c1cc(CN2CCN(CCO)CC2)cc(C(C)(C)C)c1O	inactive
CN(C)CCC(=O)N1c2ccccc2Sc2ccc(C(F)(F)F)cc21	inactive
O=C(NCC1CCCCC1)c1ccco1	inactive
Brc1c(-c2ccc3c(c2)OCO3)nc2ncccn12	inactive
CCn1cc(C(=O)O)c(=O)c2cc(F)c(N3CCN(C(=S)NC(=O)c4ccccc4)CC3)cc21	inactive
CCCNC(=O)NC(=O)COc1ccc2oc3ccccc3c2c1	inactive
CC(C)(C)c1ccc(S(=O)(=O)NNC(=O)c2cc3ccccc3[nH]2)cc1	inactive
CC(C)Cc1nnc(NC(=O)CCS(=O)(=O)c2ccc(Cl)cc2)s1	inactive
O=C(COC(=O)c1ccccc1)NCc1cccs1	inactive
COc1ccc(C(=O)CCS(=O)(=O)c2ccc(C)cc2)cc1OC	inactive
COCCSc1nnc(NC(=O)CCS(=O)(=O)Cc2ccccc2)s1	inactive
CCOC(=O)c1ccc(-n2c(CCC(=O)O)ccc2-c2cccs2)cc1	inactive
O=C(COc1ccc2ccccc2c1)Nc1nccs1	inactive
CCOC(=O)c1csc(NC(=O)COc2ccc(Cl)cc2Cl)n1	inactive
Cc1ccc(OC(=O)c2ccc(Br)o2)cc1	inactive
CC(=O)NCCOC(=O)Nc1sc(=S)n(C)c1C	inactive
O=C(CCNc1cccc(Cl)c1)c1cccs1	inactive

SMILES	outcome
NC(=S)n1[nH]c(-c2ccc([N+](=O)[O-])cc2)c(N=Nc2ccc(O)cc2)c1=O	inactive
Cc1ccccc1-n1c(C)cc(/C=N/NC(=O)c2ccncc2)c1C	inactive
Cc1ccc(/C=N/NC(=O)c2ccncc2)o1	inactive
Cc1cc(OCc2cc(C(=O)N(C)CCc3cnn(C)c3)no2)cc(C)c1Cl	inactive
c1ccc2cc(OCCCn3ccnc3)ccc2c1	inactive
Cc1ccc(OCCCCn2ccnc2)c([N+](=O)[O-])c1	inactive
c1ccc(-c2ccccc2OCCCCn2ccnc2)cc1	inactive
Cc1cc(OCCCn2ccnc2)ccc1C(C)C	inactive
COc1ccc(-c2noc(-c3cc4ccccc4oc3=O)n2)cc1	inactive
CCCOc1ccc(N2CC(C(=O)Nc3ccccn3)CC2=O)cc1 (stereo not given)	inactive
O=S(=O)(Nc1nccs1)c1ccc(NCc2cc(Br)cc(Br)c2O)cc1	inactive
COCC(=O)Nc1ccccc1NC(C)=O	inactive
S=C(Nc1ccc2c(c1)OCO2)Nc1ccc2c(c1)OCO2	inactive
O=C1CC(Sc2ncccn2)C(=O)N1c1ccccc1C(F)(F)F (stereo not given)	inactive
CCOc1c(OC(C)=O)ccc(/C=C2\N=C(SCC)SC2=O)c1[N+](=O)[O-]	inactive
Cc1c(C(=O)N(C)C)sc2nc(-c3ccccn3)[nH]c(=O)c12	inactive
CCCCOC(=O)c1ccc(NC(=O)C2CCCO2)cc1 (stereo not given)	inactive
COCCNC(=O)c1cc2cc(Cl)cc(Cl)c2oc1=O	inactive
COC(=O)c1cc2c(ccc3ccccc32)oc1=O	inactive
C=CCOc1ccc(CNCCO)cc1OCC	inactive
O=S(=O)(c1ccc(Cl)c2ccccc12)N1CCCC1	inactive
CN(C(=O)COC(=O)c1ccc([N+](=O)[O-])cc1Cl)C1CCCCC1	inactive
N#Cc1cc(N)ccc1-n1cccc1	inactive
Cc1cc(C(=O)N/N=C/c2ccc(OC(=O)c3ccccc3Br)cc2)n[nH]1	inactive

SMILES	outcome
Cc1cc2ccccc2n1CCNC(=O)C(C)(C)C	inactive
CC(C)OC(=O)C(C)Oc1ccc(C(=O)NCCc2ccccc2)cc1 (stereo not given)	inactive
O=C(CC1CCCCC1)NCc1ccccc1	inactive
CC1CCN(C(=O)COC(=O)c2cc3ccccc3cc2O)CC1	inactive
CCNC(=O)COC(=O)c1ccc(-c2nc3ccccc3s2)s1	inactive
CCSc1ncc(/C=N/Nc2ccc(Cl)cc2)n1C	inactive
Cc1ccc(NC(=O)COC(=O)C2=COCCO2)c([N+](=O)[O-])c1	inactive
Cc1c(NC(=O)c2coc(=O)c(Br)c2)c(=O)n(-c2ccccc2)n1C	inactive
CCOC(=O)C(=O)NC12CC3CC(CC(C3)C1)C2	inactive
O=C(CCS(=O)(=O)Cc1ccccc1)Nc1ncc([N+](=O)[O-])s1	inactive
O=C(NCCC1CCCC1)c1cccs1	inactive
O=C(COC(=O)c1ccc(Br)o1)Nc1ncc([N+](=O)[O-])s1	inactive
C/C(=N\NC(=O)c1cccs1)c1ccc2c(c1)OCO2	inactive
CCC(=O)c1ccc(OCC(=O)OCC(=O)N2CCc3ccccc3C2)cc1	inactive
O=C(OCC(=O)N1CCc2ccccc21)c1ccc([N+](=O)[O-])cc1	inactive
COC(=O)COc1ccc2cc(-c3ccc(OC)cc3)c(=O)oc2c1	inactive
Cc1cccc(NC(=O)c2n[nH]c([N+](=O)[O-])c2Br)c1C	inactive
O=C(NCc1ccc(F)cc1)c1ccc(Br)o1	inactive
Cc1ccc(CCC(=O)Nc2ccc(C)c(C)c2)o1	inactive
O=C(Nc1ccc([N+](=O)[O-])cc1)c1ccc(Cn2cc([N+](=O)[O-])cn2)cc1	inactive
O=C(NCc1ccc(Cl)cc1)c1n[nH]c([N+](=O)[O-])c1Cl	inactive
Cc1cccc(NCCC(=O)c2ccc([N+](=O)[O-])cc2)c1C	inactive
COc1ccc(NC(=O)c2ccc(-c3ccc([N+](=O)[O-])cc3)o2)cc1OC	inactive
CCC1CCc2sc(C(=O)NCC3CCCO3)cc2C1 (stereo not given)	inactive

SMILES	outcome
CN1CCN(c2c(F)cc3c(=O)c(C(=O)O)cn4c3c2SCC4)CC1	inactive
Cc1cc(C=C2C(=O)N(C)C(=S)N(C)C2=O)c(C)n1-c1cccnc1	inactive
Cc1cccc(NC(=O)COC(=O)CCc2c[nH]c3ccccc23)c1C	inactive
CC(=O)c1ccc(-c2nnc(CCC(=O)N(C)Cc3cccc4cnccc34)o2)s1	inactive
CN1C(=O)CC(Sc2ccccc2C(=O)O)C1=O (stereo not given)	inactive
O=C(COC(=O)c1ccc(Cl)s1)c1ccc[nH]1	inactive
COC(=O)[C@H](CC(C)C)NC(=O)NCCC1=CCCCC1	inactive
CC1CC(C)CN(C(=O)COC(=O)c2ccc([N+](=O)[O-])o2)C1 (stereo not given)	inactive
COc1ccccc1NC(=O)C(=O)/C=C(\O)c1ccccc1	inactive
COc1ccccc1CCNC(=O)c1ccc(C)o1	inactive
CCn1nnc(NC(=O)c2ccc(-c3ccc(Cl)cc3)o2)n1	inactive
CCn1nnc(NC(=O)COc2ccc(C3CCCCC3)cc2)n1	inactive
CC12CN3CC(C)(CN(C1)C3c1ccc([N+](=O)[O-])o1)C2 (stereo not given)	inactive
COc1ccc(OCCCC(=O)Nc2ccc(N3CCOCC3)cc2)cc1	inactive
CCOC(=O)CCNC(=O)c1ccc2nc(C3CCCCC3)oc2c1	inactive
Cc1[nH][nH]c(=O)c1C(c1ccc(-c2ccc(F)cc2)o1)c1c(C)[nH][nH]c1=O	inactive
CC(C)(C)OC(=O)NCCC(=O)Oc1ccc2ccc(=O)oc2c1	inactive
Cc1noc(C)c1COc1ccc(C(=O)Nc2ccccn2)cc1	inactive
COCCn1c(C)cc(C(=O)COC(=O)c2ccc([N+](=O)[O-])o2)c1C	inactive
Cc1ccc(C)c(-c2nnc(NC(=O)C3=COCCO3)o2)c1	inactive
Cc1cc(C)c(C(=O)COC(=O)c2ccc([N+](=O)[O-])o2)cc1C	inactive
Cc1ccc(C)c(-c2nnc(NC(=O)COc3ccccc3)o2)c1	inactive
O=C(Nc1ccccc1F)c1ccc(CSc2ccccc2)o1	inactive
O=C1NN(c2ccccc2)C(=O)/C1=C/c1ccc(Sc2ccc(Cl)cc2)o1	inactive

SMILES	outcome
COc1ccc(-c2nnn(Cc3ccccc3)n2)cc1	inactive
NC(=O)c1cccnc1Nc1cccc(F)c1	inactive
COCCCC1CCN(Cc2nc(-c3ccccc3)no2)CC1	inactive
CCCCNC(=O)COC(=O)c1cc(Br)ccc1Cl	inactive
CC1COC(=O)C(NNc2ccc(Cl)c(Cl)c2)=N1 (stereo not given)	inactive
S=c1c2c(nc3nc[nH]n13)CCC2	inactive
O=C(Cc1ccc(Cl)cc1)OCC(=O)c1ccc[nH]1	inactive
Cc1cccc(OC(=O)c2sc3ncn(C)c(=O)c3c2C)c1	inactive
O=[N+]([O-])c1ccc(CN2CCN(c3ccc(Cl)cc3)CC2)o1	inactive
O=C(c1ccc([N+](=O)[O-])o1)N1CCN(Cc2ccccc2)CC1	inactive
Cc1ccccc1NC(=O)c1nc[nH]c1C(=O)NCc1ccccc1	inactive
Cc1cccc(CC(=O)NCC2CCCCC2)c1	inactive
COc1ccc2c(c1)C(=C(C#N)C#N)C(=O)N2CCc1ccccc1	inactive
CSc1nc2ccc(NC(=O)C3CC(=O)N(Cc4ccccc4)C3)cc2s1 (stereo not given)	inactive
O=C(CCC1CCCCC1)NCc1cccs1	inactive
CCc1ccc(OCC(=O)c2c(O)c3ccccc3oc2=O)cc1	inactive
CCCn1nnc(NC(=O)COc2ccc(CC)cc2)n1	inactive
COc1cc(/C=N/Nc2ccc(Cl)c(C(=O)O)c2)ccc1OC(=O)c1cccs1	inactive
COc1ccc(-c2nc(C=O)cs2)cc1	inactive
Cc1cc(Br)ccc1OCCCCN1CCC(C)CC1	inactive
CCOC(=O)COc1cc([N+](=O)[O-])cc2cccnc12	inactive
CCOC(=O)COc1ccc2c3c(c(=O)oc2c1C)CCC3	inactive
O=Cc1c(NCc2ccco2)nc2ccccn2c1=O	inactive
O=C(NCc1ccco1)c1nc2ccccc2s1	inactive
